TDP1 cell CPT – qHTS for Inhibitors of human tyrosyl-DNA phosphodiesterase 1 (TDP1): qHTS in cells in presence of CPT; chicken DT40 Tdp1-/-;hTDP1 cells + 20 nM CPT, ATP luminescence, 48 h; Potency, µM (highest dose often 46.2 µM), for inactives: at the top dose activity change, negative = growth inhibition, hits mostly inhibitors; 420,000 tested, 12% active; AID 686979, 2013; note: nearly all actives have a fitted effect of over 55% in size
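Cell growth measured by CellTiter-Glo luminescence after a minimum 48 h, 37 C compound exposure with 20 nM CPT in Tdp1-knockout DT40 cells stably expressing hTDP1, seeded 400/well; qHTS titration format.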
HT1080-NT tox – qHTS for induction of synthetic lethality in tumor cells producing 2HG: qHTS for the HT-1080-NT fibrosarcoma cell line | Potency, µM (titrated, usually from 46.1 µM), without a hit: at the top dose activity, negative = less viability, usual class: cytotoxic | 360,000 tested, 1.6% active | HT-1080-NT fibrosarcoma viability, CellTiter-Glo ATP luminescence, 48 h;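 note: NT is the 2HG producing partner of a matched IDH1 knockdown line; 0% = DMSO-treated cells and -100% = media-only wells without cells; nearly all actives have a fitted effect of over 55% in size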
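Read-out is CellTiter-Glo luminescence after 10 minutes at room temperature, following 48 hours' compound treatment of HT-1080-NT cells (750 cells/well, RPMI, 5% FBS, 37 degrees C).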
KB-V1 cytotox – qHTS assay for MDR1-selective chemotherapeutics: Primary screen using the drug-selected MDR subline cells KB-V1 | 400,000 tested, 3.4% active | AID 1347076, 2019 | Potency, µM (titrated, usually from 46.1 µM), most hits filed as cytotoxic | KB-V1 MDR cells viability, CellTiter-Glo, 72 h; note: nearly all actives have a fitted effect of over 60% in size
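Cytotoxicity via CellTiter-Glo luminescence after 72 h compound exposure at 37 degrees C. Cells: drug-selected KB-V1 line, DMEM phenol-red free plus 10% FBS. Compounds tested at multiple concentrations; normalized data fitted to concentration-effect curves.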
KB-3-1 tox – qHTS assay for MDR1-selective chemotherapeutics: Primary screen using the parental adenocarcinoma cell KB-3-1; AID 1347075, 2019; 400,000 tested, 1.4% active; KB-3-1 viability, CellTiter-Glo ATP luminescence, 72 h; Potency, µM (top dose mostly 46.1 µM), hits mostly cytotoxic; note: nearly all actives have a fitted effect of over 60% in size
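Multi-concentration cytotoxicity screen in KB-3-1 cells grown in DMEM lacking phenol red with 10% FBS. After 72 h at 37 °C with compound, ATP-dependent luminescence was recorded.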
TDP1 cell noCPT – qHTS for Inhibitors of human tyrosyl-DNA phosphodiesterase 1 (TDP1): qHTS in cells in absence of CPT; Potency, µM (doses to about 46.2 µM), inactives show at the highest dose activity change, negative = growth inhibition, most hits filed as inhibitors; 420,000 tested, 15% active; DT40 Tdp1-/- hTDP1 cells, no CPT, ATP luminescence, 48 h; note: nearly all actives have a fitted effect of over 55% in size
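No-CPT arm: Tdp1-/-;hTDP1 DT40 cells (400/well) plus compounds, incubated ≥48 hr at 37 °C. Readout CellTiter-Glo luminescence.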
HT1080 IDH1KD tx – qHTS for induction of synthetic lethality in tumor cells producing 2HG: qHTS for the HT-1080-IDH1KD cell line; HT-1080 IDH1 knockdown viability, ATP luminescence, 48 h; Potency, µM (highest dose often 46.1 µM), for inactives: at the top dose activity, negative = toxicity, most hits filed as cytotoxic; 360,000 tested, 2% active; AID 686971, 2013;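 note: 0% = DMSO wells and -100% = cell-free medium wells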
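After a 2 h attachment period, IDH1KD HT-1080 cells took pin-transferred compound for 48 h at 37 °C; ATP-based luminescence after 10 min room-temperature reagent incubation reported viability.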
* marks the source's active call; other numbers are inactive results; i = inactive; u = inconclusive; x = no result given. Most compounds without a hit are left out; they make up all but 19% or so of the library. Calls come from the whole dose curve; as a rule, active = well fitted curve in the direction sought with a large enough effect; inconclusive = small, poorly fitted or top-dose-only effect, or another doubt; inactive = no such curve, though single readings can be large; an effect the other way counts as inactive or inconclusive. Unless noted, % is set by controls: 0 for no effect and ±100 for the full control effect; potency is the fitted concentration of half-maximal effect.

SMILES | TDP1 cell CPT | HT1080-NT tox | KB-V1 cytotox | KB-3-1 tox | TDP1 cell noCPT | HT1080 IDH1KD tx
COc1ccccc1NC(=O)c1ccc(C(=O)Nc2ccccc2OC)nc1 | 4.6µM* | 8% | i | i | u | 8%
COc1cc(C2c3c(-c4ccccc4O)n[nH]c3C(=O)N2Cc2ccco2)ccc1OCC(C)C (stereo not drawn) | u | x | u | u | 18µM* | x
CC(C)C[C@H](NC(=O)c1nc[nH]c1C(=O)NC1CCN(C(=O)OC(C)(C)C)CC1)C(=O)OCc1ccccc1 | u | u | u | u | u | -29%
CCCCN(C)CCCNC(=O)c1cn(CC)c2ccc(S(=O)(=O)N3CCc4ccccc4C3)cc2c1=O | 21µM* | -14% | u | i | 23µM* | -13%
CCOC(=O)C1CCN(C(=O)Cn2nc(CC)n3c(cc4sccc43)c2=O)CC1 | u | x | x | x | 18µM* | x
N#CCC(=O)N/N=C\c1ccc(OC/C=C/c2ccccc2)cc1 | -10% | -2% | u | i | 4% | 1%
O=C(CN1CCN(C(=O)c2ccco2)CC1)Nc1ccccc1 | 11% | 9% | i | i | -12% | 1%
c1ccc(CNc2ncnc3sc4c(c23)CCCC4)nc1 | 16µM* | -4% | 8.2µM* | i | 23µM* | -4%
COc1ccc(NC(=O)N(C)C[C@@H]2OCc3cnnn3CCCC(=O)N([C@H](C)CO)C[C@@H]2C)cc1 | -9% | 14% | i | u | -3% | -15%
O=C(N1CCN(c2ccccn2)CC1)N1c2ccccc2Sc2ccccc21 | 0.73µM* | 0.89µM* | 1.8µM* | 0.58µM* | 0.92µM* | 0.89µM*
COc1cc(Cl)c(C)cc1Nc1c2c(nc3ccccc13)CCC2 | 2.1µM* | x | i | 4.1µM* | 1.5µM* | x
COc1ccc(OC)c(CNC(=O)c2cc3c(=O)oc4ccc(C)cc4c3s2)c1 | u | x | u | i | u | x
Cc1ccc(Nc2nnc(SCc3cc(=O)n4cc(C)ccc4n3)s2)cc1 | u | -4% | i | i | -9% | 3%
CCOc1cc(N2CCOCC2)c(OCC)cc1NC(=O)c1[nH]c(C)c(C(C)=O)c1C | 8.2µM* | 1% | i | i | 5.8µM* | 6%
Cc1ccc(C)c(NC(=O)Cn2c(SCC(=O)NCc3ccccc3)nc3ccccc32)c1 | u | x | i | i | -19% | x
Cc1ccc(C(=O)N[C@H](C(=O)Nc2sccc2C(N)=O)C(C)C)cc1 | -16% | -1% | i | i | u | -6%
O=S(=O)(c1cccc(Cl)c1Cl)N1CCN(C(=S)NCCCN2CCOCC2)CC1 | u | -26% | u | i | 21µM* | u
Cn1c(=O)c(CCc2ccccc2)nc2cnc(N3CCOCC3)nc21 | -8% | x | x | x | 9% | x
CCc1cc(C(=O)OC)c(NC(=O)CN2CCN(C(=O)C3CCCO3)CC2)s1 (stereo not drawn) | -29% | 0% | i | i | -24% | -2%
O=C(CSc1cccc[n+]1[O-])c1cccs1 | u | 6% | u | i | 4.1µM* | 12%
CCOc1ccc(NC(=O)N(Cc2cn(CC)c3ccccc23)C2CCCCCC2)cc1 | 9.2µM* | x | x | x | 21µM* | x

Screens as filed in PubChem.
